Laboratory results from PubChem BioAssay AID1159580 (chemical genetic matrix, 2015).
Several values for one entry are separate records, joined by “and”; a condition that tells them apart may be missing. Equal values may be shown once. About 2,000 (36%) of roughly 5,500 compounds were called active. Roughly 18% stayed inconclusive and do not appear here. No stated cut-off is given here; in the data, active means normalized growth mostly below about 0.91 (no sharp cut-off); inconclusive means no clear call, values can overlap the other calls; inactive means mostly above about 0.92. The list shows a part of the results.

Assay: chemical genetic growth profiling, strain panel (AID 1159580);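 further: tested at 20 µM; growth read once vehicle control cultures reached saturation at 30 °C; 1 = growth at the plate median or of vehicle wells; lower values mean less growth of the strain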
Conditions: S. cerevisiae deletion strains, growth OD

Measured: normalized growth

COc1c2ccoc2cc2oc(C)cc(=O)c12
inactive: locus YAL021C, strain ccr4, active compounds read low 1 | locus YAL026C, strain drs2, active compounds read low 0.999 | locus YAL030W, strain snc1, active compounds read low 0.987 | locus YBL061C, strain skt5, active compounds read low 1 | locus YBR009C, strain hhf1, active compounds read low 0.993 | locus YBR021W, strain FUR4, active compounds read low 0.997 | locus YBR023C, strain chs3, active compounds read low 0.991 | locus YBR171W, strain sec66, active compounds read low 0.987 | locus YBR229C, strain ROT2, active compounds read low 0.948 | locus YBR231C, strain swc5, active compounds read low 0.99 | locus YBR279W, strain paf1, active compounds read low 0.995 | locus YCL011C, strain gbp2, active compounds read low 0.985 | locus YCL016C, strain dcc1, active compounds read low 0.979 | locus YCL029C, strain bik1, active compounds read low 0.98 | locus YCL069W, strain vba3, active compounds read low 1.01 | locus YCR088W, strain abp1, active compounds read low 0.99 | locus YDL005C, strain med2, active compounds read low 1 | locus YDL035C, strain GPR1, active compounds read low 0.972 | locus YDL040C, strain nat1, active compounds read low 1 | locus YDL074C, strain BRE1, active compounds read low 0.981 | locus YDL101C, strain DUN1, active compounds read low 0.96 | locus YDL134C, strain PPH21, active compounds read low 0.964 | locus YDL185W, strain tfp1, active compounds read low 0.971 | locus YDL192W, strain arf1, active compounds read low 0.945 | locus YDR001C, strain nth1, active compounds read low 0.997 | locus YDR069C, strain doa4, active compounds read low 1 | locus YDR101C, strain arx1, active compounds read low 1.02 | locus YDR137W, strain rgp1, active compounds read low 1 | locus YDR159W, strain sac3, active compounds read low 1.02 | locus YDR162C, strain NBP2, active compounds read low 0.905 | locus YDR195W, strain ref2 1.03 | locus YDR297W, strain sur2, active compounds read low 1 | locus YDR318W, strain mcm21, active compounds read low 0.945 | locus YDR334W, strain swr1, active compounds read low 1 | locus YDR335W, strain msn5, active compounds read low 1 | locus YDR388W, active compounds read low 0.996 | locus YDR392W, strain spt3, active compounds read low 0.961 | locus YDR502C, strain sam2, active compounds read low 0.966 | locus YEL003W, strain gim4, active compounds read low 1 | locus YEL037C, strain rad23, active compounds read low 1 | locus YEL061C, strain CIN8 (second series), active compounds read low 0.997 | locus YEL061C, strain CIN8, active compounds read low 0.975 | locus YER015W, strain faa2, active compounds read low 0.997 | locus YER016W, strain bim1, active compounds read low 0.996 | locus YER110C, active compounds read low 0.972 | locus YER111C, strain swi4, active compounds read low 0.985 | locus YER155C, strain BEM2 (second series), active compounds read low 0.999 | locus YER155C, strain BEM2, active compounds read low 1 | locus YER167W, strain BCK2, active compounds read low 0.98 | locus YFR010W, strain ubp6, active compounds read low 0.985 | locus YGL078C, strain dbp3, active compounds read low 0.999 | locus YGL086W, strain mad1, active compounds read low 1.05 | locus YGL167C, strain pmr1, active compounds read low 0.997 | locus YGL173C, strain kem1, active compounds read low 0.984 | locus YGL227W, strain vid30, active compounds read low 0.986 | locus YGL240W, strain doc1, active compounds read low 1.01 | locus YGL248W, strain PDE1, active compounds read low 0.928 | locus YGL253W, strain hxk2, active compounds read low 0.988 | locus YGR078C, strain PAC10, active compounds read low 0.922 | locus YGR135W, strain pre9, active compounds read low 0.914 | locus YGR252W, strain gcn5, active compounds read low 0.912 | locus YHR013C, strain ard1, active compounds read low 0.993 | locus YHR027C, strain rpn1, active compounds read low 0.995 | locus YHR030C, strain SLT2, active compounds read low 0.987 and 1.04 | locus YHR079C, strain IRE1 (second series), active compounds read low 1 | locus YHR079C, strain IRE1, active compounds read low 1.04 | locus YHR094C, strain hxt1, active compounds read low 0.978 | locus YHR129C, strain ARP1, active compounds read low 0.981 | locus YHR142W, strain chs7, active compounds read low 0.971 | locus YHR200W, strain rpn10, active compounds read low 0.953 | locus YIL066C, strain RNR3, active compounds read low 0.971 | locus YIL073C, strain SPO22, active compounds read low 0.936 | locus YIL125W, strain kgd1, active compounds read low 1 | locus YIR030C, strain dcg1, active compounds read low 0.995 | locus YJL092W, strain hpr5, active compounds read low 0.993 | locus YJL095W, strain BCK1 (second series), active compounds read low 0.999 | locus YJL095W, strain BCK1, active compounds read low 0.884 and 1.03 | locus YJL115W, strain asf1, active compounds read low 1.01 | locus YJL129C, strain trk1, active compounds read low 1.01 | locus YJL134W, strain LCB3, active compounds read low 0.985 | locus YJL154C, strain vps35, active compounds read low 1.01 | locus YJL164C, strain tpk1, active compounds read low 0.989 | locus YJL166W, strain qcr8, active compounds read low 0.984 | locus YJL168C, strain set2, active compounds read low 1 | locus YJL187C, strain SWE1 (second series), active compounds read low 0.947 | locus YJR043C, strain POL32, active compounds read low 0.97 | locus YJR066W, strain TOR1, active compounds read low 0.993 | locus YJR075W, strain HOC1, active compounds read low 0.955
